Measured values from PubChem BioAssay (NCATS).
Results filed as inconclusive are left out. Calls of active or inactive are those of the source. Calls follow the shape of the dose curve; as a rule, active = well fitted curve in the direction sought with a large enough effect; inconclusive = small, poorly fitted or top-dose-only effect, or another doubt; inactive = no such curve, though single readings can be large; an effect the other way counts as inactive or inconclusive.

Experiments:
[1] = tested on: NIH3T3; assay: qHTS assay to identify novel small-molecules to repurpose for Merkel cell carcinoma treatment (AID 1296009); details: MCC and control cell lines, CellTiter-Glo viability, 72 h; at 44.8 µM (top of the series) unless noted; also: nearly all actives have a fitted effect of over 60% in size
Procedure, shortened: (§1)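 After compound transfer in DMSO, plates were kept 72 hr at 37 degree celsius. Luminescent ATP signal from CellTiter-Glo served as viability measure, normalized against DMSO and no-cell controls.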

[2] = tested on: UISO; assay: as above; details: MCC and control cell lines, CellTiter-Glo viability, 72 h; series mostly up to 46 µM
Procedure, shortened: as §1

[3] = tested on: WaGa; assay: as above; details: MCC and control cell lines, CellTiter-Glo viability, 72 h; series mostly up to 46 µM
Procedure, shortened: as §1

[4] = tested on: C33A; assay: Primary qHTS to identify gynecologic anti-cancer compounds using libraries of approved drugs and bioactive compounds (AID 1345084); details: Gynecologic cancer cell panel viability, ATPlite luminescence, 48 h; series mostly up to 57.5 µM; also: nearly all actives have a fitted effect of over 55% in size
Procedure, shortened: (§2)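 In this quantitative HTS, cell killing is estimated from loss of ATP-dependent luciferase light. Cells see five compound concentrations over a 48 h exposure.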

[5] = tested on: CAOV3; assay: as above; details: Gynecologic cancer cell panel viability, ATPlite luminescence, 48 h; series mostly up to 57.5 µM
Procedure, shortened: as §2

[6] = tested on: CASKI; assay: as above; details: Gynecologic cancer cell panel viability, ATPlite luminescence, 48 h; series mostly up to 57.5 µM
Procedure, shortened: as §2

[7] = tested on: HeLa; assay: as above; details: Gynecologic cancer cell panel viability, ATPlite luminescence, 48 h; series mostly up to 57.5 µM
Procedure, shortened: as §2

[8] = tested on: Hek293T; assay: as above; details: Gynecologic cancer cell panel viability, ATPlite luminescence, 48 h, control line for the selectivity index; series mostly up to 57.5 µM
Procedure, shortened: as §2

[9] = tested on: JEG-3; assay: as above; details: Gynecologic cancer cell panel viability, ATPlite luminescence, 48 h; series mostly up to 57.5 µM
Procedure, shortened: as §2

[10] = tested on: Es-2; assay: as above; details: Gynecologic cancer cell panel viability, ATPlite luminescence, 48 h; series mostly up to 57.5 µM
Procedure, shortened: as §2
% is scaled to controls: 0 for no effect and ±100 for the full control effect.

CC(=O)Oc1cc(C(C)C)c(OCCN(C)C)cc1C
inactive: outcome [1] | Potency [2] | Potency [3] | Potency [4] | Potency [5] | Potency [6] | Potency [7] | Potency [8] | Potency [9]

NC(Cc1ccc(Cl)cc1)C(=O)O (configuration not stated)
inactive: activity change, negative = cytotoxicity [2] 36.5% [at 0.597 µM] | activity change, negative = cytotoxicity [3] 12.8% [at 0.597 µM] | activity change, negative = cytotoxicity [4] 13.6% [at 0.462 µM] | activity change, negative = cytotoxicity [5] 0.059% [at 0.462 µM] | activity change, negative = cytotoxicity [6] 7.36% [at 0.462 µM] | activity change, negative = cytotoxicity [10] 1.05% [at 0.462 µM] | activity change, negative = cytotoxicity [7] 14.4% [at 0.462 µM] | activity change, negative = cytotoxicity [8] 0.47% [at 0.462 µM] | activity change, negative = cytotoxicity [9] 1.83% [at 0.462 µM]

CC(C(=O)O)c1ccc(CC2CCCC2=O)cc1 (configuration not stated)
inactive: Potency [2] | Potency [3] | Potency [4] | Potency [5] | Potency [6] | Potency [10] | Potency [7] | Potency [8] | Potency [9]

CNC1(C)C2CCC(C2)C1(C)C (configuration not stated)
inactive: outcome [1] | Potency [2] | Potency [3] | Potency [4] | Potency [5] | Potency [6] | Potency [10] | Potency [7] | Potency [8] | Potency [9]

CN(C)C/C=C(/c1ccc(Br)cc1)c1cccnc1
inactive: outcome [1] | Potency [2] | Potency [3] | Potency [4] | Potency [5] | Potency [6] | Potency [7] | Potency [8] | Potency [9]

CN=C(NC#N)NCCSCc1nc[nH]c1C
inactive: Potency [2] | Potency [3] | Potency [4] | Potency [5] | Potency [6] | Potency [10] | Potency [7] | Potency [8] | Potency [9]

O=C(O)CCCCCCCC(=O)O
inactive: outcome [1] | Potency [2] | Potency [3] | Potency [4] | Potency [5] | Potency [6] | Potency [10] | Potency [7] | Potency [8] | Potency [9]

CC(N=C(NC#N)Nc1ccncc1)C(C)(C)C (configuration not stated)
inactive: Potency [2] | Potency [3] | Potency [4] | Potency [5] | Potency [6] | Potency [10] | Potency [7] | Potency [8]

O=C(O)CN(CCN(CC(=O)O)CC(=O)O)CCN(CC(=O)O)CC(=O)O
inactive: Potency [2] | Potency [3] | Potency [4] | Potency [5] | Potency [6] | Potency [10] | Potency [7] | Potency [8] | Potency [9]

CC(C)[N+](C)(CCOC(=O)C1c2ccccc2Oc2ccccc21)C(C)C
inactive: outcome [1] | Potency [2] | Potency [4] | Potency [5] | Potency [6] | Potency [10] | Potency [7] | Potency [8] | Potency [9]

CC(=O)[C@@]1(O)CC[C@H]2[C@@H]3CCC4=CC(=O)CC[C@]4(C)[C@H]3CC[C@@]21C
inactive: Potency [2] | Potency [3] | Potency [4] | Potency [5] | Potency [6] | Potency [10] | Potency [7] | Potency [8] | Potency [9]

CCN(CC)CC(=O)Nc1c(C)cccc1C
inactive: outcome [1] | Potency [2] | Potency [3] | Potency [4] | Potency [5] | Potency [6] | Potency [10] | Potency [7] | Potency [8] | Potency [9]

COc1ccc(CN(CCN(C)C)c2ccccn2)cc1
inactive: Potency [2] | Potency [3] | Potency [4] | Potency [5] | Potency [6] | Potency [10] | Potency [7] | Potency [8] | Potency [9]

CC(C)(Oc1ccc(CCNC(=O)c2ccc(Cl)cc2)cc1)C(=O)O
inactive: outcome [1] | Potency [2] | Potency [3] | Potency [4] | Potency [5] | Potency [6] | Potency [10] | Potency [7] | Potency [8] | Potency [9]

C[N+](C)(C)CCOC(=O)CCC(=O)OCC[N+](C)(C)C
inactive: outcome [1] | Potency [2] | Potency [3] | Potency [4] | Potency [5] | Potency [6] | Potency [10] | Potency [7] | Potency [8] | Potency [9]

CN(C)CC[C@@H](c1ccc(Br)cc1)c1ccccn1
inactive: Potency [2] | Potency [3] | Potency [4] | Potency [5] | Potency [6] | Potency [10] | Potency [7] | Potency [8] | Potency [9]

CN(C)[C@@H]1C(=O)C(C(N)=O)=C(O)[C@@]2(O)C(=O)C3=C(O)c4c(O)ccc(Cl)c4[C@@H](O)[C@H]3C[C@@H]12
inactive: outcome [1] | Potency [2] | Potency [3] | Potency [4] | Potency [5] | Potency [6] | Potency [10] | Potency [7] | Potency [8] | Potency [9]

CCCCNc1ccc(C(=O)OCCN(C)C)cc1
inactive: outcome [1] | Potency [2] | Potency [3] | Potency [4] | Potency [5] | Potency [6] | Potency [10] | Potency [7] | Potency [8] | Potency [9]

CCc1c(C)[nH]c2c1C(=O)C(CN1CCOCC1)CC2 (configuration not stated)
inactive: outcome [1] | Potency [2] | Potency [4] | Potency [5] | Potency [6] | Potency [10] | Potency [7] | Potency [8] | Potency [9]

CC(=O)Nc1nnc(S(N)(=O)=O)s1
inactive: outcome [1] | Potency [2] | Potency [3] | Potency [4] | Potency [5] | Potency [6] | Potency [10] | Potency [7] | Potency [8] | Potency [9]

NCCCNCCSP(=O)(O)O
inactive: outcome [1] inactive [at 9.27 µM] | activity change, negative = cytotoxicity [2] -0.378% [at 9.22 µM] | activity change, negative = cytotoxicity [3] 14.2% [at 9.22 µM] | activity change, negative = cytotoxicity [4] 4.43% [at 11.6 µM] | activity change, negative = cytotoxicity [5] 4.48% [at 11.6 µM] | activity change, negative = cytotoxicity [6] 0.847% [at 11.6 µM] | activity change, negative = cytotoxicity [10] 6.18% [at 11.6 µM] | activity change, negative = cytotoxicity [7] 7.86% [at 11.6 µM] | activity change, negative = cytotoxicity [8] -0.973% [at 11.6 µM] | activity change, negative = cytotoxicity [9] -0.217% [at 11.6 µM]
